Bioassay records deposited in PubChem BioAssay by National Center for Advancing Translational Sciences (NCATS).
SW480 rereplic = A quantitative high throughput screen for small molecules that induce DNA re-replication in SW480 colon adenocarcinoma cells; SW480 DNA re-replication, Hoechst DNA content imaging, 48 h; Potency, µM (doses to about 46.1 µM), for the others: top-dose re-replication activation, usual class: activators; 340,000 tested, 1.8% active; AID 624297, 2012; also: % of control where 0% means no effect; nearly all actives have a fitted effect of over 55% in size
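Image-based read-out: total Hoechst fluorescence of nuclei (405 nm excitation, 500-530 nm emission), with hits raising the fraction of high-intensity nuclei. SW480 colon cells incubated 48 hr with compounds at 37 C.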
KB-V1 cytotox = qHTS assay for MDR1-selective chemotherapeutics: Primary screen using the drug-selected MDR subline cells KB-V1; KB-V1 MDR cells viability, CellTiter-Glo, 72 h; AID 1347076, 2019; 400,000 tested, 3.4% active; Potency, µM (top dose mostly 46.1 µM), most hits filed as cytotoxic; also: % is scaled to controls: 0 for no effect and ±100 for the full control effect; nearly all actives have a fitted effect of over 60% in size
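Readout: CellTiter-Glo luminescence, 10 min after addition. Cells: KB-V1 MDR subline, 72 h at 37 degrees C with compound. Analysis: corrected, normalized data fitted to concentration-effect curves.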
MCF10A rereplic = A quantitative high throughput screen for small molecules that induce DNA re-replication in MCF 10a normal breast cells | Potency, µM (titrated, usually from 46.1 µM), inactives show at the highest dose activity, positive = re-replication, hits mostly activators | 350,000 tested, 2.9% active | AID 624296, 2012 | MCF 10A DNA re-replication, Hoechst nuclear intensity, 48 h; also: % of control where 0% means no effect; nearly all actives have a fitted effect of over 50% in size
HT1080NT lethal = qHTS for induction of synthetic lethality in tumor cells producing 2HG: qHTS for the HT-1080-NT fibrosarcoma cell line; HT-1080-NT fibrosarcoma viability, CellTiter-Glo ATP luminescence, 48 h; Potency, µM (series often up to 46.1 µM), for the others: top-dose activity, negative = less viability, most hits filed as cytotoxic; 360,000 tested, 1.6% active; AID 686970, 2013;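 also: NT is the 2HG producing partner of a matched IDH1 knockdown line; 0% = DMSO-treated cells and -100% = media-only wells without cells; nearly all actives have a fitted effect of over 55% in size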
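Luminescent CellTiter-Glo readout after 48 hours of compound exposure at 37 degrees C defined viability of HT-1080-NT cells. Activity was normalized to DMSO wells and cell-free media wells; concentration-response curves were fitted and assigned curve classes.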
HT1080 IDH1KD tx = qHTS for induction of synthetic lethality in tumor cells producing 2HG: qHTS for the HT-1080-IDH1KD cell line; AID 686971, 2013; Potency, µM (series often up to 46.1 µM), for the others: at the highest dose activity, negative = toxicity, actives largely listed as cytotoxic; HT-1080 IDH1 knockdown viability, ATP luminescence, 48 h; 360,000 tested, 2% active;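 also: 0% = DMSO wells and -100% = cell-free medium wells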
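After a 2 h attachment period, IDH1KD HT-1080 cells took pin-transferred compound for 48 h at 37 °C; ATP-based luminescence after 10 min room-temperature reagent incubation reported viability.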
KB-3-1 tox = qHTS assay for MDR1-selective chemotherapeutics: Primary screen using the parental adenocarcinoma cell KB-3-1 | KB-3-1 viability, CellTiter-Glo ATP luminescence, 72 h | Potency, µM (titrated, usually from 46.1 µM), usual class: cytotoxic | 400,000 tested, 1.4% active; also: % is scaled to controls: 0 for no effect and ±100 for the full control effect; nearly all actives have a fitted effect of over 60% in size
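72 h, 37 °C compound treatment of KB-3-1 parental cells; CellTiter-Glo added, 10 min, luminescence read. Data corrected against DMSO-only plates and normalized before curve fitting.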
Active calls of the source: *; i = inactive; u = inconclusive; x = no result given; [ ] = remark or other dose. Most compounds without a hit are left out; they make up all but 7.9% or so of the library. Calls follow the shape of the dose curve; as a rule, active = well fitted curve in the direction sought with a large enough effect; inconclusive = small, poorly fitted or top-dose-only effect, or another doubt; inactive = no such curve, though single readings can be large; an effect the other way counts as inactive or inconclusive. Potency is read from the fitted curve at half-maximal effect.

SMILES	SW480 rereplic	KB-V1 cytotox	MCF10A rereplic	HT1080NT lethal	HT1080 IDH1KD tx	KB-3-1 tox
O=C(NCC1CCN(Cc2ccc(F)cc2)CC1)c1cc2ccc3cccnc3c2[nH]1	x	i	x	x	x	i
CC(=O)Nc1cc(C(=O)NCc2ccco2)ccc1Sc1ccc(Cl)cc1	-10%	u	15%	-4%	-4%	i
Cc1ccc(N2C(=O)c3n[nH]c(C)c3C2c2ccc(Cl)cc2)cc1 (stereo not given)	x	i	x	x	x	i
O=C(c1nc(-c2ccc(Cl)cc2)n2c1CCCCC2)N1CCN(c2ccc(F)cc2)CC1	x	i	x	x	x	i
CCOC(=O)C1=CCN(S(=O)(=O)c2ccc(Cl)cc2)C1c1cccc(C)c1 (stereo not given)	x	u	x	-24%	-24%	i
O=C(CCN1CCN(Cc2ccccc2)CC1)Nc1ccc(OCc2ccccc2)cc1	19%	2.6µM*	u	-13%	-20%	u
CCC(Sc1nc2ccccc2s1)C(=O)Nc1nnc(C)s1 (stereo not given)	-1%	16µM*	u	-17%	-10%	i
CCCc1cnc2c(c1SCc1cccc(F)c1)c(=O)n(C)c(=O)n2C	x	i	x	x	x	i
CC(=O)Nc1ccc(S(=O)(=O)NCCc2ccc(S(N)(=O)=O)cc2)cc1	0%	i	10%	14%	2%	i
O=C(c1ccccc1)N1N=C(c2cccs2)CC1c1ccccc1O (stereo not given)	-7%	i	17%	-13%	-1%	i
COC(=O)c1cn(C(=O)c2cc(C)cc(C)c2)c2ccccc12	-2%	i	14%	8%	0%	i
COc1ccc(S(=O)(=O)N(CCc2ccccc2)CC(=O)NCc2ccccc2)cc1	x	i	x	x	x	i
COCCNC(=O)C(OC(=O)CC1Sc2ccccc2NC1=O)c1ccncc1 (stereo not given)	3.7µM*	i	4.6µM*	5%	1%	i
COc1ccccc1-n1cnc2cc(NCc3ccco3)ccc21	1.5µM*	2.6µM*	2.1µM*	5.2µM*	u	0.58µM*
O=C(CCN1CCN(c2ccccc2)CC1)N/N=C/c1ccccc1O	u	u	26%	u	21µM*	i
Cc1nn(-c2ccccc2)c(OC(=O)c2ccccc2Br)c1S(=O)(=O)c1ccccc1	x	i	x	x	x	i
O=C(Nc1ccccc1F)c1ccc(CN2CCc3ccccc3C2)cc1	u	21µM*	u	-1%	-14%	9.2µM*
COc1ccc(/C=N/NC(=O)c2ccn[nH]2)cc1COc1ccc([N+](=O)[O-])c(C)c1	u	i	2%	u	u	i
CN(C)c1ccc(/C=C/C(=O)c2c(O)c3ccccc3oc2=O)cc1	u	i	4%	-10%	0%	i
COCCNC(=O)c1ccc(N2CCCCC2)c(NS(=O)(=O)c2ccc(C)cc2)c1	0%	u	-5%	3%	-3%	i
COc1ccc(C#Cc2c(-c3ccccc3)n(C)c3ccccc23)cc1	u	i	u	u	u	u
COCCOC(=O)C1=C(C)NC(SCC(=O)NC(C)(C)C)=C(C#N)C1c1ccco1 (stereo not given)	18%	u	u	-1%	-3%	i
CNC(=O)c1c(NC(=O)c2ccc(S(=O)(=O)N(C)c3ccccc3)cc2)sc2c1CCN(C(C)C)C2	u	u	15µM*	-4%	-1%	i
CCCCCCCCN1C(=O)[C@H](CC(=O)NCc2ccc(OC)c(OC)c2)C[C@@]2(C(=O)OC)CC(C)(C)CC=C12	x	21µM*	x	u	u	u
O=C1c2cccc3c([N+](=O)[O-])ccc(c23)C(=O)N1O	u	i	21µM*	u	u	i
SMILES	SW480 rereplic	KB-V1 cytotox	MCF10A rereplic	HT1080NT lethal	HT1080 IDH1KD tx	KB-3-1 tox
CC(C)c1ccc(NC(=O)C2CCN(C(=O)[C@@H]3Cc4ccccc4CN3)CC2)cc1	18µM*	i	u	-16%	-28%	i
CCN(Cc1ccccc1)C(=O)c1[nH]c2ccc(OC)cc2c1C	1%	i	13%	-7%	8%	i
O=C(C(=O)N1CCN(c2ccccc2F)CC1)c1ccccc1	x	i	x	20%	27%	i
Cc1ccc(C)c(NC(=O)c2cc(=O)c3ccccc3o2)c1	0%	15µM*	u	14%	27%	i
N#Cc1ccc(/C=C\c2nccc3c2[nH]c2ccccc23)cc1	2.1µM*	i	u	29µM*	15µM*	i
O=C(c1cccc(Cl)c1)N1CCC(c2nc3c(nnn3Cc3ccc(F)cc3F)c(=O)[nH]2)CC1	x	i	x	x	x	i
CCn1c2ccccc2c2cc(NC(=O)c3cc(OC)cc(OC)c3)ccc21	0.65µM*	2.3µM*	1.5µM*	1.3µM*	1.5µM*	u
Oc1c(Br)cc(C=Nc2ccc3nc(-c4ccccc4)[nH]c3c2)c(O)c1Br	u	i	21µM*	-20%	u	i
CCOc1ccc2nc(/N=C/c3c(C)[nH]n(-c4ccc(C)cc4)c3=O)sc2c1	-74%	10µM*	-13%	u	u	12µM*
COc1cc(-c2noc(C)c2/C=C/c2cccc([N+](=O)[O-])c2)cc(OC)c1OC	u	5.8µM*	u	2.3µM*	3.7µM*	2.9µM*
CC(C)(C)c1ccc(CN(Cc2ccco2)Cc2nnnn2C2CCCC2)cc1	13%	16µM*	u	-2%	u	i
O=C(NC1CC1)c1cc(-c2ccccn2)nc2ccccc12	-5%	i	13%	8%	8%	i
COc1ccc(-c2cc(-c3ccc(O)cc3)nc(N)c2C#N)cc1OC	17%	u	u	-4%	u	u
CC(C)(C)C(=O)c1cnc(Nc2ccccc2Cl)s1	-6%[9.22 µM]	i	-2%	-20%	-9%	u
O=C(NCCC1=CCCCC1)c1ccc2c(c1)N(Cc1ccc(Cl)cc1)C(=O)c1ccccc1S2(=O)=O	x	u	x	x	x	i
